Assay results: PubChem BioAssay (NCATS)
Inconclusive results are not listed. A call without a number means that no potency is given here. Calls of active or inactive are those of the source. Calls come from the whole dose curve; as a rule, active = well fitted inhibition curve with a large enough effect; inconclusive = small, poorly fitted or top-dose-only effect; inactive = flat fitted curve, though single readings scatter.
Potency is the fitted concentration of half-maximal effect.

Test: High Content Imaging Cell-Based qHTS for Inhibitors of the mTORC1 Signaling Pathway in MEF (Tsc2-/-, p53-/-) Cells (AID 2666);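 note: percent of cells scored positive for phospho-rpS6 Ser235/236 immunostaining by imaging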
Settings: series mostly up to 38.3 µM
Source text: NIH Molecular Libraries Probe Production Centers Network [MLPCN]
NIH Chemical Genomics Center [NCGC]
Assay Submitter (PI): Blenis, John; Hoffman, Greg; Harvard University
NCGC Assay Overview: Thee mammalian target of rapamycin (mTOR) is an intracellular serine/threonine kinase Aberrant regulation of mTOR signaling plays a causative role in a number of human diseases, including cancer, benign tumors such as lymphangioleiomyomatosis (LAM) and Tuberous Sclerosis Complex (TSC), and metabolic diseases such as diabetes and obesity. This project aims to identify inhibitors of ribosomal protein S6 (rpS6) phosphorylation. The phosphorylation of rpS6 is a key event downstream of mTOR activation. The assay uses a phospho-specific antibody of phospho-rpS6 to detect inhibitors of mTOR activation. Mutations in the Tsc1 and Tsc2 genes are the underlying genetic lesions responsible for TSC, causing constitutive activation of the mTORC1 pathway and leading to profound effects on cell metabolism. Aberrant metabolism in cancer has recently received significant attention as a target to develop therapeutic agents in the treatment of cancer1. As Tsc2-/- cells have lost the ability to respond to energy and growth factor deprivation, these cells are unable to properly down regulate cellular biosynthetic processes in response to metabolic stress, and are thus extremely sensitive to glucose deprivation-induced death.2 A central goal of this project is to explore the unique cell survival and metabolic properties of cells with Tsc1 or Tsc2 by screening for compounds that selectively target the Tsc2-/- MEFs by screening both Tsc2-/- and WT MEF cell lines. We hope to better understand these aspects of TSC physiology in order to exploit them for therapeutic benefit.
NCGC IN Cell Assay Protocol:
For quantitative high throughput analysis of mTORC1 signaling, we developed a cell-based assay for immuno-fluorescence based detection of rpS6 phosphorylation on the Acumen Explorer that will be used a platform for the primary small molecule screen. Mouse embryonic fibroblasts (MEFs) are cultured in 1536-well plates using DMEM + 10% FBS. Twenty-four hrs after plating, test compounds (solubilized in DMSO) are delivered and incubated with the cells for 24 hrs at 37 degree Celsius. Following the incubation, media with compound is aspirated and the cells are fixed in 4% paraformaldehyde (PFA) containing PBS + 0.2% TX-100. Next, PFA is aspirated, cells are washed two times with PBS plus 0.2% TX-100 and the cells are blocked for 1 hr at room temperature (blocking buffer: LiCOR Blocking Buffer plus 0.2% TX-100). This is followed by aspiration and staining with Alexa-488 conjugated-phospho-rpS6 Ser235/236 antibody for 2 hours at room temperature (Cell Signaling Technology # 4803, 1:50 dilution in blocking buffer). Cells are washed two times with PBS plus 0.2% TX-100, and stained with 10 uM propidium iodide (PI) for 20-25 minutes for cell number measurement (1:500 dilution of Hoescht staining is also added for IN Cell imaging). Active wells which are selected (based on Acumen results) are imaged on the IN Cell 1000 (GE Healthcare) using the D360/40X and HQ480/40X excitation filters for the Hoechst and Alexa-488 cytoplasmic stains, respectively. The fluorescence emission filters used were HQ460/40M and HQ535/50M for the Hoechst and Alexa-488 cytoplasmic stains, respectively. The normalized phospho-S6 staining is calculated as the ratio of […] for the single concentration rapamycin control ([…] nM) and DMSO columns. […] Inhibition of the pathway is defined based on the normalized phospho-S6 intensity in rapamycin treated cells. Each treatment is reported as the % positive cells in the well, where thresholds are defined by selecting wells with the highest and lowest signal and differentiating between the % non-active and % active populations. […]
With `CC(C)NNC(=O)c1ccncc1` the Potency was “inactive”.
In the case of `CN=C(NC#N)NCCSCc1nc[nH]c1C`, the Potency is reported as “inactive”.
In the case of `NC/C=C/C(=O)O`, the Potency is reported as “inactive”.
For `CCN(CC)CCCN(c1ccccc1)C1Cc2ccccc2C1`, the Potency was “inactive”.
In the case of `CCCOc1ccccc1-c1nc2n[nH]nc2c(=O)[nH]1`, the Potency is reported as “inactive”.
In the case of `Nc1c2c(nc3ccccc13)CCCC2O` (stereo not given), the Potency is reported as “inactive”.
For `CNCCCN1c2ccccc2CCc2ccccc21`, the Potency was “inactive”.
In the case of `O=C(O)CN(CCN(CC(=O)O)CC(=O)O)CCN(CC(=O)O)CC(=O)O`, the Potency is reported as “inactive”.
For `CN(C(=O)CCCOc1ccc2[nH]c(=O)ccc2c1)C1CCCCC1`, the Potency was “inactive”.
With `COc1cc2c(cc1OC)-c1cc(=Nc3c(C)cc(C)cc3C)n(C)c(=O)n1CC2` the Potency was “inactive”.
With `CCOC(=O)C1=C(C)NC(C)=C(C(=O)OC)C1c1cccc(Cl)c1Cl` (stereo not given) the Potency was “inactive”.
With `NC(Cc1ccc(Cl)cc1)C(=O)O` (stereo not given) the Potency was “inactive”.
With `C[C@H](CS)C(=O)N1CCC[C@H]1C(=O)O` the Potency was “inactive”.
In the case of `Cc1ccc(S(=O)(=O)NC(=O)NN2CCCCCC2)cc1`, the Potency is reported as “inactive”.
With `C(=C\c1ccccc1)/CN1CCN(C(c2ccccc2)c2ccccc2)CC1` the Potency was “inactive”.
For `CC1=C(C)C(=O)C(CCCCC#CCCCC#CCO)=C(C)C1=O`, the Potency was “inactive”.
In the case of `CN(C)C/C=C(/c1ccc(Br)cc1)c1cccnc1`, the Potency is reported as “inactive”.
With `COC(=O)[C@@H](N)Cc1ccc(O)c(O)c1` the Potency was “inactive”.
In the case of `c1ccc2c(c1)CCCC2C1=NCCN1` (stereo not given), the Potency is reported as “inactive”.
In the case of `Nc1ncn([C@@H]2O[C@H](CO)[C@@H](O)[C@H]2O)c(=O)n1`, the Potency is reported as “inactive”.
In the case of `COc1ccc(CN(CCN(C)C)c2ccccn2)cc1`, the Potency is reported as “inactive”.
For `CN(C)C(=O)Oc1ccc[n+](C)c1`, the Potency was “inactive”.
For `OC(CCN1CCCCC1)(c1ccccc1)C1CCCCC1` (stereo not given), the Potency was “inactive”.
In the case of `Cc1ccc(Cl)c(Nc2ccccc2C(=O)O)c1Cl`, the Potency is reported as “inactive”.
For `CCN(CC)CCNC(=O)c1cc(S(C)(=O)=O)ccc1OC`, the Potency was “inactive”.
For `C[C@]12CC[C@@H]3c4ccc(O)cc4C[C@@H](CCCCCCCCCS(=O)CCCC(F)(F)C(F)(F)F)[C@H]3[C@@H]1CC[C@@H]2O` (stereo not given in full), the Potency was “inactive”.
With `CCOC(=O)C1=C(C)NC(C)=C(C(=O)OC)C1c1cccc([N+](=O)[O-])c1` (stereo not given) the Potency was “inactive”.
With `CN1CCN(CC(=O)N2c3ccccc3C(=O)Nc3cccnc32)CC1` the Potency was “inactive”.
For `COc1cc(C(=O)OCCCN2CCCN(CCCOC(=O)c3cc(OC)c(OC)c(OC)c3)CC2)cc(OC)c1OC`, the Potency was “inactive”.
With `C#CCN(C)CCCOc1ccc(Cl)cc1Cl` the Potency was “inactive”.
With `O=c1[nH]c(=O)n([C@H]2C[C@H](O)[C@@H](CO)O2)cc1Br` the Potency was “inactive”.
In the case of `CC(=O)[C@]1(O)Cc2c(O)c3c(c(O)c2[C@@H](O[C@H]2C[C@H](N)[C@H](O)[C@H](C)O2)C1)C(=O)c1ccccc1C3=O`, the Potency is reported as 2330 nM (active).
With `Cc1cccc(C)c1NC(=O)C(C)N` (stereo not given) the Potency was “inactive”.
With `CCN(Cc1ccncc1)C(=O)C(CO)c1ccccc1` (stereo not given) the Potency was “inactive”.
In the case of `Cc1scc2c1N(C(=O)CN1CCN(C)CC1)c1ccccc1NC2=O`, the Potency is reported as “inactive”.
In the case of `CC(=O)Nc1nnc(S(N)(=O)=O)s1`, the Potency is reported as “inactive”.
For `COc1cc(Cc2cnc(N)nc2N)cc(OC)c1OC`, the Potency was “inactive”.
For `CCCCNc1ccc(C(=O)OCCN(C)C)cc1`, the Potency was “inactive”.
For `Cc1nc2c([nH]1)c(=O)n(C)c(=O)n2Cc1ccco1`, the Potency was “inactive”.
In the case of `CC(C)(C)NCC(O)c1cc(O)cc(O)c1` (stereo not given), the Potency is reported as “inactive”.
